tested on: RARb:RXRa (NR concentration 270 nM, RXRa partner concentration 90 nM); assay: PBM binding z-score (relative to random genomic background probes); higher = stronger binding; sequences stand for … in GC…GCGATTGACAGCGTAGAATGAAGG
Summary of the method: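 Regression normalization was applied to scanned fluorescence from custom Agilent 4×180K protein-binding microarrays. Before scanning, arrays were incubated 1 h with ligand-free nuclear receptor dimers, and binding was detected with antibodies against each partner (one per run). Binding z-scores use the random background probes as reference.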

| Sequence | PBM binding z-score |
| --- | --- |
| ATATGTAGGCTAGGGTCATTCAGAAAGTAGGGAA | 3 |
| CGAACTTGGTCACCAGGACAGTGAAGAGGTTGGA | 1.38 |
| ATATGTAGGTTAGGGGCATTCAGAAAGTAGGGAA | 1.86 |
| ATATGTAGGTTAGGGTCATTAAGAAAGTAGGGAA | 3.32 |
| ATATGTAGGTTTGGGTCATTCAGAAAGTAGGGAA | 2.07 |
| ATATGTAAGTTAGGGTCATTCAGAAAGTAGGGAA | 3.23 |
| ATATGAAGGTTAGGGTCATTCAGAAAGTAGGGAA | 3.66 |
| CGAACTAGGTCAATGGACAGTGAAAGGCGACGTA | 3.51 |
| CGAACTAGGTAACCAGGACAGTGAAGAGGTTGGA | 0.0285 |
| ATATGGAGGTTAGGGTCATTCAGAAAGTAGGGAA | 3.93 |
| CGAACTAGGTCACCAGGGCAGTGAAGAGGTTGGA | 4.22 |
| CGAACTAGGTCACCAGGACATTGAAGAGGTTGGA | 4.21 |
| CGAACTAGGTCAAAGGACAGCGAAAGGCGACGTA | 3.93 |
| CGAACTAGGCCACCAGGACAGTGAAGAGGTTGGA | 0.821 |
| CGAACTAGGGCACCAGGACAGTGAAGAGGTTGGA | 1.42 |
| CCAACTAGGTCACCAGGACAGTGAAGAGGTTGGA | 4.36 |
| CGAACTAGGTCAAAGTACAGTGAAAGGCGACGTA | 3.84 |

Reference: the supplement of paper PMC6555819
